These results are taken from PubChem BioAssay (EPA / NIEHS).

Experiment [1] is described as follows: BSK_BT_PBMCCytotoxicity: PBMC Cytotoxicity Assessment in the BioMAP Diversity Plus: BT Assay (AID 2284225).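 Also: PBMC viability measured by Alamar Blue dye reduction fluorescence.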 The conditions noted are these: primary human B cells with PBMC. Put shortly:
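Viability by Alamar Blue reduction (6 h, ex/em 546/580 nm) after 90 h culture of SEB/TSST-1-activated PBMC (20 ng/mL each) given compound 1 h before activation. DMSO served as baseline for curve fitting.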

Read-out in experiment [2]: Secreted IgG (sIgG), gene 3500
The experiment can be described thus: BSK_BT_sIgG: BioMAP Diversity Plus: BT Assay for Secreted IgG (sIgG) Biomarker Activity (AID 2284226). The conditions noted are these: primary human B cells with PBMC. The procedure, abridged:
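Cells (B cells with peripheral blood mononuclear cells) are dosed, cultured 24 h, then supernatant IgG is measured by ELISA. DMSO serves as negative control; curves are fitted for signal increase.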

Read-out in experiment [3]: Interleukin 6 (IL6), IL6 (gene 3569)
The experiment can be described thus: BSK_BT_xIL6: BioMAP Diversity Plus: BT Assay for Interleukin 6 (IL6) Biomarker Activity (AID 2284228). Conditions: primary human B cells with PBMC. The procedure, abridged: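 Secreted IL-6 in the primary human B cell plus PBMC system, measured by Luminex at 24 h post-chemical, DMSO as baseline. Alamar Blue viability: 75,000 cells/well, chemical 1 h before SEB/TSST-1 (20 ng/mL each), 90 h, then 6 h dye.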

Read-out in experiment [4]: Interleukin 17A (IL17A), IL17A (gene 3605)
The experiment can be described thus: BSK_BT_xIL17A: BioMAP Diversity Plus: BT Assay for Interleukin 17A (IL17A) Biomarker Activity (AID 2284229). Conditions: primary human B cells with PBMC. Put shortly: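 Luminex xMAP quantification of secreted IL-17A after 24 h chemical exposure of a primary human B cell/PBMC co-culture. Signal increases fitted relative to DMSO negative control.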

Read-out in experiment [5]: Tumor necrosis factor (Homo sapiens) (UniProt P01375)
The experiment can be described thus: BSK_BT_xTNFa: BioMAP Diversity Plus: BT Assay for Tumor necrosis factor alpha (TNF-alpha) Biomarker Activity (AID 2284230). Conditions: primary human B cells with PBMC. The procedure, abridged:
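Read-out: Luminex xMAP quantitation of secreted TNF-alpha from a B cell/PBMC co-culture 24 h after compound addition. Signal analysed relative to DMSO vehicle, positive fitting direction.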

Experiment [6] is described as follows: CCTE_Mundy_HCI_Cortical_Synap_Neur_Matur_BPCount: CCTE's Synaptogenesis and Neurite Maturation Assay in rat cortical cells for Branch Point Count, Mundy Lab (AID 2284211). Put shortly:
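HCI read-out of branch points from MAP2/synaptophysin/Hoechst immunofluorescence; rat cortical cultures, AraC DIV 5, dosing DIV 7, fixed DIV 12; fit in positive direction vs DMSO baseline.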

The nature of experiment [7]: CCTE_Mundy_HCI_Cortical_NOG_NeuriteCount: CCTE's Neurite Outgrowth Assay in rat cortical cells for Neurite Count, Mundy Lab (AID 2284212).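 Also: cells fixed about two days after chemical exposure began.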 Put shortly:
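Rat cortical primary cells; compound added 2 h post-plating, 1/10 dilution of working solution. Anti-betaIII-tubulin/AF488 ICC; ArrayScan neurite count vs DMSO.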

The nature of experiment [8]: CCTE_Mundy_HCI_Cortical_NOG_NeuriteLength: CCTE's Neurite Outgrowth Assay in rat cortical cells for Neurite Length, Mundy Lab (AID 2284213).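 As to AC50: neurites imaged about 48 to 50 h after chemical exposure began.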 Put shortly:
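First, rat primary cortical cells were plated and, 2 h later, given test chemical as a 1/10 dilution. Finally, βIII-tubulin immunostaining enabled automated imaging of neurite length.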

Experiment [9] is described as follows: CCTE_Mundy_HCI_Cortical_Synap_Neur_Matur_NeuriteLength: CCTE's Synaptogenesis and Neurite Maturation Assay in rat cortical cells for Neurite Length, Mundy Lab (AID 2284214). The procedure, abridged: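 Cultures of rat primary cortical cells received chemical at DIV 7 and were fixed at DIV 12, after glial arrest with AraC at DIV 5. Neurite length was measured by automated imaging of MAP2 immunofluorescence.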

Experiment [10] can be described thus: CCTE_Mundy_HCI_Cortical_Synap_Neur_Matur_NeuriteSpotCountPerNeuron: CCTE's Synaptogenesis and Neurite Maturation Assay in rat cortical cells for Neurite Spot Count per Neuron Count, Mundy Lab (AID 2284215). The procedure, abridged: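 High-content imaging counts synaptophysin puncta along MAP2-labelled neurites per neuron after chemical exposure of rat cortical cells from DIV 7 to termination at DIV 12 (AraC added DIV 5). Loss of signal relative to DMSO.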

Experiment [11] is described as follows: CCTE_Mundy_HCI_Cortical_Synap_Neur_Matur_SynapseCount: CCTE's Synaptogenesis and Neurite Maturation Assay in rat cortical cells for Synapse Count, Mundy Lab (AID 2284218). Put shortly: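 Cells were plated, allowed 2 hr to attach, treated with AraC at DIV 5, then exposed to chemicals from DIV 7 until DIV 12. After fixation and MAP2/synaptophysin immunolabelling, synapses per neuron were quantified by automated imaging against DMSO.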

A short description of experiment [12]: CCTE_Mundy_HCI_Cortical_Synap_Neur_Matur_NeuriteCount: CCTE's Synaptogenesis and Neurite Maturation Assay in rat cortical cells for Neurite Count, Mundy Lab (AID 2284222).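 Also: exposure from day 7 to day 12 in vitro with readout at day 12.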 Put shortly: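 Rat cortical neurons, 96-well; AraC DIV 5; chemical + media change DIV 7; end DIV 12. Fix PFA/Hoechst, anti-MAP2 + anti-synaptophysin IF. HCI neurite count vs DMSO baseline.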

Experiment [13] is described as follows: CCTE_Mundy_HCI_Cortical_Synap_Neur_Matur_CellBodySpotCount: CCTE's Synaptogenesis and Neurite Maturation Assay in rat cortical cells for Cell Body Spot Count, Mundy Lab (AID 2284223). The procedure, abridged: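 High-content imaging counts synaptophysin puncta on neuronal cell bodies per neuron after MAP2/synaptophysin immunostaining. Rat primary cortical cells, glia arrested with AraC at DIV 5, were exposed DIV 7–12; signal decrease measured against DMSO.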

Experiment [14] in a line: TAMU_PeakParms_SingleDonor1434_Chronotropy: Texas A&M University (TAMU) 1.5-hr Human Induced Pluripotent Stem Cell (iPSC)-derived Cardiomyocytes Calcium (Ca+2) Flux Assay for Cardiotoxicity: Chronotropy (changes in peak frequency) (AID 2284217). The conditions noted are these: actives raise or lower the signal. The procedure, abridged: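 Beat rate, as mean Ca2+-flux peak frequency, was read from donor 1434 iPSC cardiomyocytes 90 min after exposure to 0.2–100 uM test chemical (0.5% DMSO). Wells that stopped beating were excluded; EC05 from bidirectional DMSO-referenced fitting.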

Experiment [15] can be described thus: CCTE_Mundy_HCI_hN2_NOG_NeuriteCount: CCTE's Neurite Outgrowth Assay in human hN2 cells for Neurite Count, Mundy Lab (AID 2284219; active = hit-call score of the fitted dose curve at least 0.9, where 1 is the maximum). The procedure, abridged: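 In this morphology assay, hNP1-derived neurons received test chemical 2 h post-plating and were fixed two days later in warm paraformaldehyde/sucrose containing Hoechst 33342. Neurites, labelled by rabbit anti-βIII-tubulin (1:800) and Alexa Fluor-488 (1:500), were counted automatically.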

Experiment [16] is described as follows: CCTE_Mundy_HCI_hN2_NOG_NeuriteLength: CCTE's Neurite Outgrowth Assay in human hN2 cells for Neurite Length, Mundy Lab (AID 2284220; active = hit-call score of the fitted dose curve at least 0.9, where 1 is the maximum). Put shortly: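 Read-out is neurite length from high-content imaging of βIII-tubulin/Alexa Fluor-488-labelled neurons, referenced to DMSO controls.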
Experiment [17] in a line: CCTE_Mundy_HCI_hN2_NOG_NeuronCount: CCTE's Neurite Outgrowth Assay in human hN2 cells for Neuron Count, Mundy Lab (AID 2284221; active = hit-call score of the fitted dose curve at least 0.9, where 1 is the maximum). Put shortly: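 Read-out is the number of betaIII-tubulin-positive neurons imaged by automated high-content analysis, with DMSO as negative control.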
Experiment [18] in a line: CCTE_Mundy_HCI_hNP1_Pro_ResponderAvgInten: CCTE's Proliferation Assay in human neuroprogenitor cells, Mundy Lab (AID 2284224; active = hit-call score of the fitted dose curve at least 0.9, where 1 is the maximum;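 also: human neural progenitor cells hNP1 derived from WA09 embryonic stem cells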). The procedure, abridged: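 Proliferation read as average intensity of BrdU-positive cells, imaged at 26.25 h post-dosing: chemical exposure started after 40–44 h culture, BrdU during final 4 h, paraformaldehyde fixation. Positive-direction fit relative to DMSO.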

A short description of experiment [19]: UKN4_HCS_LUHMES_cell_viability: Viability Assessment in the University of Konstanz (UKN) Leist Lab Neurite Outgrowth Assay in human LUHMES cells (UKN4) (AID 2284232). Put shortly: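 Cells switched to differentiation medium at day 0, replated on day 2 in medium lacking cAMP and GDNF, and compound-treated once attached. Live staining began 23.5 h later, imaging followed at 24 h.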

Experiment [20] can be described thus: UKN2_HCS_IMR90_cell_viability: Viability Assessment in the University of Konstanz (UKN) Leist Lab Neural Crest Cell Migration Assay in human induced IMR90 Pluripotent Stem Cells (UKN2) (AID 2284233).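 Also: cells exposed to compound for 24 h after a 24 h migration phase.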 The procedure, abridged: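 Viability read as calcein-AM fluorescence by high-content imaging, Hoechst co-stain, 30 min. Human iPSC (IMR90) neural crest cells had migrated 24 h into stopper-defined gaps before 24 h chemical exposure. Fitted bidirectionally relative to DMSO.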

Inconclusive results are not listed. The source made the active and inactive calls. The calls were made as follows, unless noted: active = hit-call score of the fitted dose curve at least 0.9, where 1 is the maximum; inactive = score below 0.9.

Chain of Tumor necrosis factor (Homo sapiens) (P01375 whole entry, looked up): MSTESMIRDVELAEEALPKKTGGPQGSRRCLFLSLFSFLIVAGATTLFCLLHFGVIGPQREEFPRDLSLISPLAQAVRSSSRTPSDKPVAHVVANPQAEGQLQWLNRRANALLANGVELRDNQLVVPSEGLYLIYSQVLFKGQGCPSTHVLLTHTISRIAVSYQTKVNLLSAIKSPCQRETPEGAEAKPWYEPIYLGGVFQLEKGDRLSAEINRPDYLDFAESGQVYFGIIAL

On to `CCN(CC)C(=O)N(CC)CC`, for which the result in experiment [1], in [2], in experiment [3], in experiment [4] and in experiment [5] was inactive.

On to `COCCc1ccc(OCC(O)CNC(C)C)cc1` (stereo not drawn), for which the compound was classed as inactive in experiment [6], in experiment [7], in [8], in [9], in experiment [10] and in experiment [11]. For the same compound, the result in experiment [12] and in experiment [13] was inactive.

The AC50 is the concentration at which the activity in the assay is half-maximal. Turning to `CCCCCCCCCCCCCCCC(=O)OC/C=C(C)/C=C/C=C(C)/C=C/C1=C(C)CCCC1(C)C`, the outcome in experiment [1], in [4] and in [5] was inactive. Besides, the AC50 is 20 µM (active) in experiment [2] and 31.2 µM (active) in experiment [3].

`CC(=O)C1(C)CC2=C(CCCC2(C)C)CC1C` (stereo not drawn): the AC50 is 31.9 µM (active) in [1]; 28.8 µM (active) in [2]; 28.5 µM (active) in experiment [3]; 26 µM (active) in experiment [4]; 30.3 µM (active) in experiment [5].

For `CC(C)(C)CC(C)(C)c1ccc(OCCOCC[N+](C)(C)Cc2ccccc2)cc1`, the AC50 was 8.02 µM (active) in [1], 1.57 µM (active) in experiment [2], 8.48 µM (active) in experiment [4] and 5 µM (active) in [5]. Further, the result in experiment [3] was inactive.

As to `C=C(C)C(=O)OCCOCCOCCOCCOC(=O)C(=C)C`, the result in [1], in experiment [3], in experiment [4] and in experiment [5] was inactive. In experiment [2], the AC50 is 20 µM (active).

In the case of `CC(C)(N=C=O)c1cccc(C(C)(C)N=C=O)c1`, the outcome in experiment [1], in [2], in experiment [3], in [4] and in experiment [5] was inactive.

Regarding `Oc1c(Cl)cc(Cl)c(Cl)c1Cc1c(O)c(Cl)cc(Cl)c1Cl`, the AC50 in experiment [6] is 8.53 µM (active); in experiment [7] it was 31 µM (active); in experiment [8] it was 23.1 µM (active); in experiment [9] it was 13.4 µM (active); in experiment [10] it was 9.95 µM (active); in [11], 13.1 µM (active). The AC50 in experiment [15] is 1.42 µM (active); in experiment [16] it was 1.38 µM (active); in experiment [17] it was 1.4 µM (active); in experiment [13] it was 9.92 µM (active); in [1], 20 µM (active); in experiment [2], 0.993 µM (active). Further, the AC50 is 2.48 µM (active) in experiment [4], 15.2 µM (active) in [5], 18.3 µM (active) in experiment [19] and 3.18 µM (active) in experiment [20]. Besides, the outcome in experiment [14], in experiment [12], in experiment [18] and in [3] was inactive.
